{
  "source": "paper PMC11006913",
  "test_in_all_cases": "PBM; 200 nM protein, PBS",
  "conditions_in_all_cases": "dsDNA, one strand shown",
  "key": {"NKX2-5 [1]": {"target": "NKX2-5 (Homo sapiens, UniProt P52952 125-210, R139K)", "sequence (P52952 125-210 R139K)": "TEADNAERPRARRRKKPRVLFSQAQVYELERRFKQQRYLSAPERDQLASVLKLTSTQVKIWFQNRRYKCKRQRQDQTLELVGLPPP"}, "NKX2-5 [2]": {"target": "NKX2-5 (Homo sapiens, UniProt P52952 125-210)", "sequence (P52952 125-210)": "as the sequence (P52952 125-210 R139K) above, with K15R counted along it"}, "NKX2-4 [3]": {"target": "T1, NKX2-4 (Homo sapiens, UniProt Q9H2Z4 175-261, P217L)", "T1 sequence": "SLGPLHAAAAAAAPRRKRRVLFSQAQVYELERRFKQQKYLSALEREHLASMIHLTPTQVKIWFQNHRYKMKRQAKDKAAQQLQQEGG"}, "NKX2-4 [4]": {"target": "T2, NKX2-4 (Homo sapiens, UniProt Q9H2Z4 175-261, T231S)", "T2 sequence": "T1 sequence with L43P, T57S"}, "NKX2-4 [5]": {"target": "T3, NKX2-4 (Homo sapiens, UniProt Q9H2Z4 175-261)", "T3 sequence": "T1 sequence with L43P"}, "NKX2-6 [6]": {"target": "T4, NKX2-6 (Homo sapiens, UniProt A6NCS4 118-204)", "T4 sequence": "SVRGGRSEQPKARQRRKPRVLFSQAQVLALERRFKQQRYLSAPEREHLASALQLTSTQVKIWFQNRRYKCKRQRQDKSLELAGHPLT"}, "NKX2-4 [7]": {"target": "T5, NKX2-4 (Homo sapiens, UniProt Q9H2Z4 175-261, R246Q)", "T5 sequence": "T1 sequence with L43P, R72Q"}, "NKX2-6 [8]": {"target": "T6, NKX2-6 (Homo sapiens, UniProt A6NCS4 118-204, F151L)", "T6 sequence": "T4 sequence with F34L"}, "VENTX [9]": {"target": "T7, VENTX (Homo sapiens, UniProt O95231 78-163, R121Q)", "T7 sequence": "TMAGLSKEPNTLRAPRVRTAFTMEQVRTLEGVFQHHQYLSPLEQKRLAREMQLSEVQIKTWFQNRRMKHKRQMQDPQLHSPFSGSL"}, "VENTX [10]": {"target": "T8, VENTX (Homo sapiens, UniProt O95231 78-163)", "T8 sequence": "T7 sequence with Q44R"}, "VENTX [11]": {"target": "T9, VENTX (Homo sapiens, UniProt O95231 78-163, Y115F)", "T9 sequence": "T7 sequence with Y38F, Q44R"}, "ALX1 [12]": {"target": "ALX1 (Homo sapiens, UniProt Q15699 118-204, L144V)", "sequence (Q15699 118-204 L144V)": "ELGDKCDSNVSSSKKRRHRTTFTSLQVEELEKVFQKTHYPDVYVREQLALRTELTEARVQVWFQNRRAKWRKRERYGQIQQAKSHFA"}, "ALX1 [13]": {"target": "ALX1 (Homo sapiens, UniProt Q15699 118-204, L144R)", "sequence (Q15699 118-204 L144R)": "as the sequence (Q15699 118-204 L144V) above, with V27R counted along it"}, "ALX1 [14]": {"target": "ALX1 (Homo sapiens, UniProt Q15699 118-204)", "sequence (Q15699 118-204)": "as the sequence (Q15699 118-204 L144V) above, with V27L counted along it"}, "NKX2-6 [15]": {"target": "T10, NKX2-6 (Homo sapiens, UniProt A6NCS4 118-204, R150C)", "T10 sequence": "T4 sequence with R33C"}, "NKX3-2 [16]": {"target": "NKX3-2 (Homo sapiens, UniProt P78367 192-278, P234S)", "sequence (P78367 192-278 P234S)": "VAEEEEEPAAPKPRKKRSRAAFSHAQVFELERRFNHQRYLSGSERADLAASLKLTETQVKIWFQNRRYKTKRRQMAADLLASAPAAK"}, "NKX3-2 [17]": {"target": "NKX3-2 (Homo sapiens, UniProt P78367 192-278)", "sequence (P78367 192-278)": "as the sequence (P78367 192-278 P234S) above, with S43P counted along it"}},
  "note": "Positions count from the first letter of the chain named.",
  "data": [
    {"sequence": "CATGCGCC", "values": [
      {"measurement": "binding signal", "setting": "NKX2-5 [1]", "result": "8.86 upbm affinity estimate (log intensity, higher = more binding, comparable within an allelic series)"},
      {"measurement": "binding signal", "setting": "NKX2-5 [2]", "result": "8.85 upbm affinity estimate (log intensity, higher = more binding, comparable within an allelic series)"}
    ]},
    {"sequence": "GTCAAGTA", "values": [
      {"measurement": "binding signal", "setting": "NKX2-5 [1]", "result": "12.3 upbm affinity estimate (log intensity, higher = more binding, comparable within an allelic series)"},
      {"measurement": "binding signal", "setting": "NKX2-4 [3]", "result": "12.5 upbm affinity estimate (log intensity, higher = more binding, comparable within an allelic series)"},
      {"measurement": "binding signal", "setting": "NKX2-4 [4]", "result": "12.8 upbm affinity estimate (log intensity, higher = more binding, comparable within an allelic series)"},
      {"measurement": "binding signal", "setting": "NKX2-4 [5]", "result": "12.3 upbm affinity estimate (log intensity, higher = more binding, comparable within an allelic series)"},
      {"measurement": "binding signal", "setting": "NKX2-6 [6]", "result": "13.4 upbm affinity estimate (log intensity, higher = more binding, comparable within an allelic series)"},
      {"measurement": "binding signal", "setting": "NKX2-4 [7]", "result": "13 upbm affinity estimate (log intensity, higher = more binding, comparable within an allelic series)"},
      {"measurement": "binding signal", "setting": "NKX2-6 [8]", "result": "10.5 upbm affinity estimate (log intensity, higher = more binding, comparable within an allelic series)"},
      {"measurement": "binding signal", "setting": "NKX2-5 [2]", "result": "12.2 upbm affinity estimate (log intensity, higher = more binding, comparable within an allelic series)"}
    ]},
    {"sequence": "CGGTCGGC", "values": [
      {"measurement": "binding signal", "setting": "NKX2-5 [1]", "result": "8.67 upbm affinity estimate (log intensity, higher = more binding, comparable within an allelic series)"},
      {"measurement": "binding signal", "setting": "VENTX [9]", "result": "8.16 upbm affinity estimate (log intensity, higher = more binding, comparable within an allelic series)"},
      {"measurement": "binding signal", "setting": "VENTX [10]", "result": "8.35 upbm affinity estimate (log intensity, higher = more binding, comparable within an allelic series)"},
      {"measurement": "binding signal", "setting": "VENTX [11]", "result": "8.29 upbm affinity estimate (log intensity, higher = more binding, comparable within an allelic series)"},
      {"measurement": "binding signal", "setting": "ALX1 [12]", "result": "6.28 upbm affinity estimate (log intensity, higher = more binding, comparable within an allelic series)"},
      {"measurement": "binding signal", "setting": "ALX1 [13]", "result": "6.31 upbm affinity estimate (log intensity, higher = more binding, comparable within an allelic series)"},
      {"measurement": "binding signal", "setting": "ALX1 [14]", "result": "6.46 upbm affinity estimate (log intensity, higher = more binding, comparable within an allelic series)"},
      {"measurement": "binding signal", "setting": "NKX2-5 [2]", "result": "8.65 upbm affinity estimate (log intensity, higher = more binding, comparable within an allelic series)"}
    ]},
    {"sequence": "CAAGTACC", "values": [
      {"measurement": "binding signal", "setting": "NKX2-5 [1]", "result": "12.5 upbm affinity estimate (log intensity, higher = more binding, comparable within an allelic series)"},
      {"measurement": "binding signal", "setting": "NKX2-4 [3]", "result": "12.4 upbm affinity estimate (log intensity, higher = more binding, comparable within an allelic series)"},
      {"measurement": "binding signal", "setting": "NKX2-4 [4]", "result": "12.8 upbm affinity estimate (log intensity, higher = more binding, comparable within an allelic series)"},
      {"measurement": "binding signal", "setting": "NKX2-4 [5]", "result": "12.4 upbm affinity estimate (log intensity, higher = more binding, comparable within an allelic series)"},
      {"measurement": "binding signal", "setting": "NKX2-6 [15]", "result": "11.6 upbm affinity estimate (log intensity, higher = more binding, comparable within an allelic series)"},
      {"measurement": "binding signal", "setting": "NKX2-4 [7]", "result": "12.9 upbm affinity estimate (log intensity, higher = more binding, comparable within an allelic series)"},
      {"measurement": "binding signal", "setting": "NKX3-2 [16]", "result": "12.5 upbm affinity estimate (log intensity, higher = more binding, comparable within an allelic series)"},
      {"measurement": "binding signal", "setting": "NKX2-5 [2]", "result": "12.3 upbm affinity estimate (log intensity, higher = more binding, comparable within an allelic series)"},
      {"measurement": "binding signal", "setting": "NKX3-2 [17]", "result": "12.6 upbm affinity estimate (log intensity, higher = more binding, comparable within an allelic series)"}
    ]},
    {"sequence": "CACTTCAA", "values": [
      {"measurement": "binding signal", "setting": "NKX2-5 [1]", "result": "12.4 upbm affinity estimate (log intensity, higher = more binding, comparable within an allelic series)"},
      {"measurement": "binding signal", "setting": "NKX2-4 [3]", "result": "12.6 upbm affinity estimate (log intensity, higher = more binding, comparable within an allelic series)"},
      {"measurement": "binding signal", "setting": "NKX2-4 [4]", "result": "13 upbm affinity estimate (log intensity, higher = more binding, comparable within an allelic series)"},
      {"measurement": "binding signal", "setting": "NKX2-4 [5]", "result": "12.5 upbm affinity estimate (log intensity, higher = more binding, comparable within an allelic series)"},
      {"measurement": "binding signal", "setting": "NKX2-6 [15]", "result": "11.6 upbm affinity estimate (log intensity, higher = more binding, comparable within an allelic series)"},
      {"measurement": "binding signal", "setting": "NKX2-4 [7]", "result": "13.1 upbm affinity estimate (log intensity, higher = more binding, comparable within an allelic series)"},
      {"measurement": "binding signal", "setting": "NKX2-6 [8]", "result": "10.9 upbm affinity estimate (log intensity, higher = more binding, comparable within an allelic series)"},
      {"measurement": "binding signal", "setting": "NKX2-5 [2]", "result": "12.4 upbm affinity estimate (log intensity, higher = more binding, comparable within an allelic series)"}
    ]},
    {"sequence": "CGTGCGGC", "values": [
      {"measurement": "binding signal", "setting": "NKX2-5 [1]", "result": "8.72 upbm affinity estimate (log intensity, higher = more binding, comparable within an allelic series)"},
      {"measurement": "binding signal", "setting": "NKX2-4 [3]", "result": "9.48 upbm affinity estimate (log intensity, higher = more binding, comparable within an allelic series)"},
      {"measurement": "binding signal", "setting": "NKX2-4 [4]", "result": "9.35 upbm affinity estimate (log intensity, higher = more binding, comparable within an allelic series)"},
      {"measurement": "binding signal", "setting": "NKX2-4 [5]", "result": "9.44 upbm affinity estimate (log intensity, higher = more binding, comparable within an allelic series)"},
      {"measurement": "binding signal", "setting": "NKX2-4 [7]", "result": "9.47 upbm affinity estimate (log intensity, higher = more binding, comparable within an allelic series)"},
      {"measurement": "binding signal", "setting": "NKX2-5 [2]", "result": "8.8 upbm affinity estimate (log intensity, higher = more binding, comparable within an allelic series)"}
    ]},
    {"sequence": "CACTTGAA", "values": [
      {"measurement": "binding signal", "setting": "NKX2-5 [1]", "result": "13.2 upbm affinity estimate (log intensity, higher = more binding, comparable within an allelic series)"},
      {"measurement": "binding signal", "setting": "NKX2-4 [3]", "result": "12.8 upbm affinity estimate (log intensity, higher = more binding, comparable within an allelic series)"},
      {"measurement": "binding signal", "setting": "NKX2-4 [4]", "result": "13.3 upbm affinity estimate (log intensity, higher = more binding, comparable within an allelic series)"},
      {"measurement": "binding signal", "setting": "NKX2-4 [5]", "result": "12.7 upbm affinity estimate (log intensity, higher = more binding, comparable within an allelic series)"},
      {"measurement": "binding signal", "setting": "NKX2-6 [15]", "result": "12.2 upbm affinity estimate (log intensity, higher = more binding, comparable within an allelic series)"},
      {"measurement": "binding signal", "setting": "NKX2-6 [6]", "result": "13.9 upbm affinity estimate (log intensity, higher = more binding, comparable within an allelic series)"},
      {"measurement": "binding signal", "setting": "NKX2-4 [7]", "result": "13.5 upbm affinity estimate (log intensity, higher = more binding, comparable within an allelic series)"},
      {"measurement": "binding signal", "setting": "NKX2-6 [8]", "result": "11.4 upbm affinity estimate (log intensity, higher = more binding, comparable within an allelic series)"},
      {"measurement": "binding signal", "setting": "NKX2-5 [2]", "result": "13.2 upbm affinity estimate (log intensity, higher = more binding, comparable within an allelic series)"}
    ]},
    {"sequence": "GTACTTGA", "values": [
      {"measurement": "binding signal", "setting": "NKX2-5 [1]", "result": "13 upbm affinity estimate (log intensity, higher = more binding, comparable within an allelic series)"},
      {"measurement": "binding signal", "setting": "NKX2-4 [3]", "result": "12.8 upbm affinity estimate (log intensity, higher = more binding, comparable within an allelic series)"},
      {"measurement": "binding signal", "setting": "NKX2-4 [4]", "result": "13.2 upbm affinity estimate (log intensity, higher = more binding, comparable within an allelic series)"},
      {"measurement": "binding signal", "setting": "NKX2-4 [5]", "result": "12.6 upbm affinity estimate (log intensity, higher = more binding, comparable within an allelic series)"},
      {"measurement": "binding signal", "setting": "NKX2-6 [15]", "result": "12.1 upbm affinity estimate (log intensity, higher = more binding, comparable within an allelic series)"},
      {"measurement": "binding signal", "setting": "NKX2-6 [6]", "result": "13.7 upbm affinity estimate (log intensity, higher = more binding, comparable within an allelic series)"},
      {"measurement": "binding signal", "setting": "NKX2-4 [7]", "result": "13.3 upbm affinity estimate (log intensity, higher = more binding, comparable within an allelic series)"},
      {"measurement": "binding signal", "setting": "NKX2-6 [8]", "result": "11.1 upbm affinity estimate (log intensity, higher = more binding, comparable within an allelic series)"},
      {"measurement": "binding signal", "setting": "NKX2-5 [2]", "result": "12.8 upbm affinity estimate (log intensity, higher = more binding, comparable within an allelic series)"}
    ]},
    {"sequence": "GCTGGGCC", "values": [
      {"measurement": "binding signal", "setting": "NKX2-5 [1]", "result": "8.63 upbm affinity estimate (log intensity, higher = more binding, comparable within an allelic series)"},
      {"measurement": "binding signal", "setting": "NKX2-5 [2]", "result": "8.61 upbm affinity estimate (log intensity, higher = more binding, comparable within an allelic series)"}
    ]}
  ]
}
